# Assay results as given in PubChem BioAssay (NCATS).
# Inconclusive results are not listed. Entries that show only a call come without a potency. Calls of active or inactive are those of the source. Calls follow the shape of the dose curve; as a rule, active = well fitted curve in the direction sought with a large enough effect; inconclusive = small, poorly fitted or top-dose-only effect, or another doubt; inactive = no such curve, though single readings can be large; an effect the other way counts as inactive or inconclusive.
# Tests used:
# [1] = target: Metallo-beta-lactamase type 2 (Klebsiella pneumoniae) (UniProt C7C422); assay: qHTS to identify inhibitors of the New Delhi Metallo-beta-lactamase (NDM): assay validation screen against the NCATS LOPAC Collection (AID 1794843);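 also: nitrocefin turnover by NDM-1 measured as 485 nm absorbance at plateau; series mostly up to about 38 µM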
# Procedure, shortened: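 Enzyme 2 nM final, 50 mM HEPES pH 7.0, 1 uM ZnSO4, 0.01% Tween20; cpds in DMSO, preincub w/ enzyme; + nitrocefin (50 uM stock); A485 at plateau; no-enzyme column as blank.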
# [2] = target: Glutathione peroxidase 1 (Homo sapiens) (UniProt P07203); assay: Primary qHTS Assay for Inhibitors of Recombinant Selenoprotein Glutathione Peroxidase 1 (GPX1) (AID 1845191); also: nearly all actives have a fitted effect of over 65% in size; also: potency is read from the fitted curve at half-maximal effect
# Procedure, shortened: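 10 nM GPX1 + cpd, 30 min RT; start w/ 1 mM GSH, 0.5 mM cumene hydroperoxide, 0.5 mM NADPH, 100 nM GR, 0.01% BSA; buffer 50 mM Tris-HCl pH 7.5, 2 mM EDTA, 150 mM NaCl; Fl 340/450, 0 & 15 min.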
# [3] = target: Phospholipid hydroperoxide glutathione peroxidase GPX4 (Homo sapiens) (UniProt P36969); assay: Primary qHTS Assay for Inhibitors of Recombinant Selenoprotein Glutathione Peroxidase 4 (GPX4) (AID 1845192); also: nearly all actives have a fitted effect of over 65% in size; also: potency is read from the fitted curve at half-maximal effect
# Procedure, shortened: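 NADPH consumption, followed by fluorescence at 340/450 nm between 0 and 15 min, reports GPX4 activity via coupled glutathione reductase (100 nM). Enzyme 200 nM was pre-exposed to compound 30 min; 0.5 mM cumene hydroperoxide and 1 mM GSH served as substrates.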
# Glutathione peroxidase 1 (Homo sapiens), sequence (P07203 whole entry, looked up): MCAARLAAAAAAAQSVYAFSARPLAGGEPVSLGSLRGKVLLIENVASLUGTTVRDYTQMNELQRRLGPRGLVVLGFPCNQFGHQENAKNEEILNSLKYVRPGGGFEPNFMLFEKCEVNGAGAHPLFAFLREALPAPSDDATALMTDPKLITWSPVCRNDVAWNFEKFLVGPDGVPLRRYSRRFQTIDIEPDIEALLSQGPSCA
# Metallo-beta-lactamase type 2 (Klebsiella pneumoniae), sequence (C7C422 whole entry, looked up): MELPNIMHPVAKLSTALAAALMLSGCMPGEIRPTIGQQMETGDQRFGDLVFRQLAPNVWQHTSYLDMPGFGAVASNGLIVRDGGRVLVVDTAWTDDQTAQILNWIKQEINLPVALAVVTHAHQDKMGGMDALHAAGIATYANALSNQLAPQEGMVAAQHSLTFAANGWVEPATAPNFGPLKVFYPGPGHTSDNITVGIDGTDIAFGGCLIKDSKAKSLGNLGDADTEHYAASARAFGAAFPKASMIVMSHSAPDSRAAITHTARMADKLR
# Phospholipid hydroperoxide glutathione peroxidase GPX4 (Homo sapiens), sequence (P36969 whole entry, looked up): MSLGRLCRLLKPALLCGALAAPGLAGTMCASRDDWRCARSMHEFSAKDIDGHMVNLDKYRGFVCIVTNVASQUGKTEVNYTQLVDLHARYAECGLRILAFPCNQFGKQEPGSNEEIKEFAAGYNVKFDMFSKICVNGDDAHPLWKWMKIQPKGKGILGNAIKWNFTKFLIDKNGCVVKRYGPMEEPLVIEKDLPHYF
Compound,Potency [1],Potency [2],Potency [3]
Cc1c2ccncc2c(C)c2c1[nH]c1ccccc12,inactive,inactive,inactive
COc1ccc(CNC(=O)/C=C/c2ccc3[nH]cc(CCN(C)C)c3c2)cc1,inactive,inactive,–
C[C@H](Cc1ccc2c(c1)OC(C(=O)O)(C(=O)O)O2)NC[C@H](O)c1cccc(Cl)c1,inactive,inactive,–
CO[C@H]1CC=C2CCN3CCC4=C(CC(=O)OC4)[C@]23C1,inactive,inactive,inactive
C[C@H](N)Cc1cccc(C(F)(F)F)c1,inactive,inactive,–
O=S1(=O)N(CCN2CC=C(c3c[nH]c4cc(F)ccc34)CC2)c2cccc3c2N1CCC3,inactive,inactive,inactive
C[N+]1(C)C2CCC1CC(OC(=O)c1c[nH]c3ccccc13)C2 (stereo not drawn),inactive,–,inactive
C[C@@H](CO)NC(=O)[C@@H]1C=C2c3cccc4[nH]cc(c34)C[C@H]2N(C)C1,–,inactive,–
C=C(CO)C(=O)O[C@H]1C/C(C)=C/CC/C(CO)=C/[C@H]2OC(=O)C(=C)[C@H]12,–,inactive,–
CCCC(=O)OC(C(Cl)(Cl)Cl)P(=O)(OC)OC (stereo not drawn),–,inactive,–
Oc1ccc2c3c1O[C@H]1c4[nH]c5ccccc5c4C[C@@]4(O)C(C2)N(CC2CC2)CCC314 (stereo partly drawn),inactive,inactive,inactive
NNC(=O)c1ccc(O)cc1,inactive,–,inactive
Oc1ccc2c3c1O[C@H]1c4oc5ccccc5c4C[C@@]4(O)C(C2)N(CC2CC2)CCC314 (stereo partly drawn),–,inactive,inactive
C[C@]12CC[C@H](OS(=O)(=O)O)CC1=CC[C@@H]1[C@@H]2CC[C@]2(C)C(=O)CC[C@@H]12,–,inactive,–
COC([CH2][Hg])CNC(=O)c1ccccc1OCC(=O)O (stereo not drawn),–,inactive,–
CC(N)Cc1c[nH]c2ccc(O)cc12 (stereo not drawn),inactive,–,inactive
CC(C)CCON=O,–,inactive,inactive
CCCn1c(=O)c2[nH]c(C3CCCC3)nc2n(CCCOC(=O)c2ccc(S(=O)(=O)F)cc2)c1=O,inactive,–,inactive
Clc1ccc(N2CC3CCC(C2)N3)nn1,inactive,inactive,inactive

Compound,Potency [1],Potency [2],Potency [3]
COc1ccc2c(c1O)-c1cccc3c1[C@@H](C2)N(C)CC3,–,inactive,–
Cn1sc(Cl)cc1=O,–,inactive,inactive
COc1ccccc1CN[C@H]1C2CCN(CC2)[C@H]1C(c1ccccc1)c1ccccc1,–,inactive,–
CN1CCc2cccc(Cl)c2CC1,inactive,inactive,inactive
CCCCCCCCCC(=O)O[C@H]1CC[C@H]2[C@@H]3CCC4=CC(=O)CC[C@]4(C)[C@H]3CC[C@]12C,–,inactive,–
CN1CCC(c2c[nH]c3ccc(O)cc23)CC1,inactive,–,inactive
OC1CCCCC1N1CCC(c2ccccc2)CC1 (stereo not drawn),inactive,–,inactive
O=C1C=CC(=O)C=C1,inactive,inactive,inactive
CC[N+](C)(CC)CCOC(=O)C(O)(c1ccccc1)c1ccccc1,–,inactive,inactive
CC(C)(O)[C@@H]1[C@H]2OC(=O)[C@@H]1[C@]1(O)C[C@H]3O[C@]34C(=O)O[C@H]2[C@]14C,–,inactive,–
CC1=C2C[C@H]3[C@@H](CC=C4C[C@@H](O)CC[C@@]43C)[C@@H]2CC[C@]12O[C@@H]1C[C@H](C)CN[C@H]1[C@H]2C,–,inactive,inactive
CCCC[N+]1(C)C2CC(OC(=O)[C@H](CO)c3ccccc3)CC1C1OC12 (stereo partly drawn),inactive,–,inactive
NC(=O)c1ccc(OCC(O)CN2CC=C(c3ccc(F)cc3)CC2)cc1 (stereo not drawn),inactive,–,inactive
Clc1cc(I)cc(Cl)c1NC1=NCCN1,inactive,–,inactive
Ic1ccccc1CNC1C2CCN(CC2)C1C(c1ccccc1)c1ccccc1 (stereo not drawn),–,inactive,inactive
CCCCNCC(O)c1ccc(O)cc1 (stereo not drawn),–,inactive,inactive
C[C@]12CCC(=O)C=C1C=C[C@@H]1[C@@H]2CC[C@@]2(C)[C@H]1CC[C@@]2(O)CCC(=O)O,–,inactive,–
CCOC(=O)c1ccccc1C(=O)OCC,–,inactive,–
O=[N+]([O-])c1cc(I)c(O)c(I)c1,–,inactive,–

Compound,Potency [1],Potency [2],Potency [3]
N[C@@]1(C(=O)O)CC[C@@H](C(=O)O)C1,inactive,–,inactive
NC(=O)c1cc(N2CC2)c([N+](=O)[O-])cc1[N+](=O)[O-],–,inactive,–
c1ccc2sc(SNC3CCCCC3)nc2c1,–,28.2 µM (active),–
NNC(N)=O,–,inactive,–
COC1CC(=O)C23C(=O)NC(CC(C)C)C2C(C)=C(C)C(OO)C3/C=C(\C)CCC(O)C1O (stereo not drawn),–,inactive,–
CC(C)(C)OC(=O)NC1[C@H]2CNC[C@@H]12 (stereo partly drawn),inactive,inactive,inactive
CC[C@H]1CN2CC[C@H]1C[C@H]2[C@H](O)c1ccnc2ccc(OC)cc12,–,inactive,inactive
CCOc1ccc2c3c1O[C@H]1[C@@H](O)C=C[C@H]4[C@@H](C2)N(C)CC[C@@]341,–,inactive,inactive
CCCCCCC(=O)O[C@H]1CC[C@H]2[C@@H]3CC[C@H]4CC(=O)C=C(C)[C@]4(C)[C@H]3CC[C@]12C,–,inactive,6.31 µM (active)
CC1C/C=C/C(O)C(O)CC/C=C/c2cc(O)cc(O)c2C(=O)O1 (stereo not drawn),–,inactive,inactive
CC(C)CCC(=O)O[C@H]1CC[C@H]2[C@@H]3CCC4=CC(=O)CC[C@]4(C)[C@H]3CC[C@]12C,–,inactive,inactive
CC(=O)O[C@H]1CC[C@H]2[C@@H]3CCC4=CC(=O)CCC4=C3C=C[C@]12C,–,–,22.4 µM (active)
ClC1C(Cl)C(Cl)C(Cl)C(Cl)C1Cl (stereo not drawn),–,inactive,inactive
N=C(N)c1ccc(CS(=O)(=O)F)cc1,–,–,inactive
NCC(O)c1cccc(O)c1 (stereo not drawn),–,inactive,inactive
CCC(=O)O[C@@](Cc1ccccc1)(c1ccccc1)[C@@H](C)CN(C)C,–,–,inactive
CCC1(CC)C(=O)NC(=O)N(C)C1=O,–,inactive,inactive
N#CCCN,–,inactive,inactive
Oc1ccc2c3c1O[C@H]1[C@@H](O)CC[C@@]4(O)[C@@H](C2)N(CC2CCC2)CC[C@]314,–,inactive,inactive
